In the library only some 18% were active in any assay of this set; here they are far more common.
LDHA inh – LDHA (human) enzyme inhibition. activity change, % (values are at about 110 or 230 µM). P00338. 0.15% of 480,000 active. purified LDHA, NADH/diaphorase-resazurin fluorescence; hits give low values; in the data active = activity change below about -30%; inconclusive = mostly about -25% to -30%
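Human LDH5 (2 nM) was incubated with 0.06 mM NADH and 0.2 mM pyruvate for 5 min at room temperature in Tris pH 7.4. Remaining NADH was coupled through diaphorase/resazurin, and resorufin fluorescence was read at 0 and 20 min.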
TDP1 cell noCPT – qHTS for Inhibitors of human tyrosyl-DNA phosphodiesterase 1 (TDP1): qHTS in cells in absence of CPT. DT40 Tdp1-/- hTDP1 cells, no CPT, ATP luminescence, 48 h. Potency, µM (series often up to 46.2 µM), most hits filed as inhibitors. 15% of 420,000 active. AID 686978, 2013; also: nearly all actives have a fitted effect of over 55% in size
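DT40 Tdp1-/-;hTDP1 cells, no CPT (DMSO vehicle only), 400 cells/well; compounds pin-transferred; ≥48 hr, 37 °C; CellTiter-Glo 30 min RT dark, luminescence read.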
Gal4-VP16 FLuc – inhibits Gal4-VP16 luciferase reporter, ROR gamma counter-screen; Drosophila S2 Gal4-VP16 UAS-luciferase, luminescence, 20 h; Potency, µM (series often up to 53.6 µM), hits mostly inhibitors; 3.5% of 310,000 active; AID 2546;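 also: Gal4-VP16 expression switched on by copper sulfate through the metallothionein promoter; nearly all actives have a fitted effect of over 50% in size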
IL-1B inflam inh – inhibitors of inflammasome signaling (IL-1 beta secretion); THP-1 LPS/ATP IL-1B secretion, AlphaLISA, 16 h; hits give low values; 4.7% of 360,000 active; AID 743279; activity change, % at 57.5 µM; in the data active = activity change below about -50%; inconclusive = mostly about -30% to -49%
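Secreted IL-1B measured by AlphaLISA bead assay after 16 h compound exposure of THP-1 cells; compounds (final up to 57.5 uM) added 1 h before LPS (250 ng/mL) and ATP (1.25 mM) stimulation; lower signal means less secretion.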
RORgamma inh – ROR gamma (mouse) transcription inhibition; P51450; Drosophila S2 Gal4-RORgamma UAS-luciferase reporter, 20 h; Potency, µM (doses to about 53.6 µM), hits mostly inhibitors; 5.4% of 310,000 active; AID 2551; also: nearly all actives have a fitted effect of over 60% in size
Target sequence (P51450 whole entry, looked up, the tested form may be a part): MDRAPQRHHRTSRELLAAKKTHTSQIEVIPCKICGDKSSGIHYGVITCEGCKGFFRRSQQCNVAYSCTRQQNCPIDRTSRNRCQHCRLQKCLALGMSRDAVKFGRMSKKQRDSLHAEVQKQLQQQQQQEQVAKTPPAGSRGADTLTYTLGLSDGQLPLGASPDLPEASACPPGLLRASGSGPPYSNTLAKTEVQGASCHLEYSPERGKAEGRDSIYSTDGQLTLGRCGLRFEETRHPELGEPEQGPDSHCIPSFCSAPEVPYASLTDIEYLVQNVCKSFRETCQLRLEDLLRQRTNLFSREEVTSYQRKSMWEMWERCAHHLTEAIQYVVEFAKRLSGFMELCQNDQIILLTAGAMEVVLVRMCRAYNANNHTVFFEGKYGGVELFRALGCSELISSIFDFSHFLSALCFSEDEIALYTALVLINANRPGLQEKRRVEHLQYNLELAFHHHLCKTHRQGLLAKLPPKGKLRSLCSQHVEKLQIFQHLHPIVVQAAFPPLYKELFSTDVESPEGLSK
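A Gal4/UAS one-hybrid system in insect cells: metallothionein-promoter Gal4–ROR gamma fusion plus Photinus luciferase reporter. Copper sulfate 700 uM final, 20 hr ambient incubation, luminescent detection after 10 min with reagent.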
TDP1 cell CPT – DT40-hTDP1 cell growth loss with CPT; chicken DT40 Tdp1-/-;hTDP1 cells + 20 nM CPT, ATP luminescence, 48 h; Potency, µM (doses to about 46.2 µM), usual class: inhibitors; 12% of 420,000 active; also: nearly all actives have a fitted effect of over 55% in size
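Chicken DT40 Tdp1-/- cells stably complemented with human TDP1 were seeded at 400 cells/well in medium containing 20 nM camptothecin, exposed to pin-transferred compounds, and grown at 37 °C for at least 48 hr. Viability was read as ATP luminescence.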
Numbers stand for hits; n = inactive; u = inconclusive; x = not tested or not shown; ! = not confirmed by another sample; [ ] = another dose, or the depositor's remark. Unless noted, calls follow the shape of the dose curve; as a rule, active = well fitted curve in the direction sought with a large enough effect; inconclusive = small, poorly fitted or top-dose-only effect, or another doubt; inactive = no such curve, though single readings can be large; an effect the other way counts as inactive or inconclusive.

SMILES	LDHA inh	TDP1 cell noCPT	Gal4-VP16 FLuc	IL-1B inflam inh	RORgamma inh	TDP1 cell CPT
CC(=O)C1=CCC(c2ccc(Cl)cc2)N(S(=O)(=O)c2ccc(C)cc2)C1 (stereo unspecified)	n	16µM	x	-57!	x	u
CCn1cc(C(=O)N[C@H](C)c2ccccc2)c(=O)c2cc(F)c(N3CCN(C)CC3)cc21	n	u	n	-74.3	n	u
COc1ccc(-c2nnsc2C(=O)NC(C)CCc2ccccc2)cc1 (stereo unspecified)	n	x	x	x	x	x
CC(C)Nc1nc(NC(C)C)nc(N(C#N)CCOc2ccc(Cl)cc2Cl)n1	n	u	u	n	u	18µM
O=C(O)c1cccc(NC(=S)NC(=O)c2ccc3ccccc3c2)c1	n	n	7.1µM	n	10µM	n
O=C(Nc1cccc(-c2ccc(N3CCOCC3)nn2)c1)c1ccc([N+](=O)[O-])cc1	n	u	x	n	x	u
CC(C)Nc1nnc(SCC(=O)Nc2ccc3c(c2)C(=O)c2ccccc2C3=O)s1	n	18.4µM	n	n	n	u
Cc1ccsc1/C=N/N(Cc1ccccc1)c1ccccc1	n	x	x	x	x	x
CCCN(CCC)CCNC(=O)c1cc(-c2ccc(Br)s2)nc2ccccc12	n	u	x	x	x	18.4µM
COCC(=O)N(C)[C@H]1C[C@H]2c3cc(-c4ccccc4)ccc3CCN2C(=O)[C@H]1[C@H](C)O	n	n	x	n	x	n
COc1cc(CN2CCN(Cc3ccco3)CC2)cc(OC)c1	-32	n	n	n	n	n
Cc1ccc(NC(=S)N(CCN(C)C)C(C)c2ccco2)cc1Cl (stereo unspecified)	n	u	u	n	13µM	u
Cc1ccc(S(=O)(=O)NNc2nc3ccccc3nc2C(F)(F)F)cc1	n	18.4µM	u	n	17.8µM	u
O=[N+]([O-])c1ccc(CSc2ccc(S(=O)(=O)N3CCCCC3)cn2)cc1	n	u	x	-50	x	u
O=C(C1CCN(S(=O)(=O)c2cccs2)CC1)N1CCN(c2ccccc2F)CC1	n	u	x	x	x	n
CCCCC(CC)COC(=O)C(C#N)=C(c1ccccc1)c1ccccc1 (stereo unspecified)	n	18.4µM	n	n	u	u
Cc1cccc(NC(=S)N(CCN(C)C)Cc2cc3cc(C)cc(C)c3[nH]c2=O)c1	n	u	n	n	n	u
CCCCN1CC(COCc2ccccc2)Oc2cccc(Oc3ccccc3)c2S1(=O)=O (stereo unspecified)	n	18.4µM	x	n	x	u
CCCNC(=O)c1ccc2c(c1)N(Cc1ccccc1)C(=O)CS2=O (stereo unspecified)	n	x	x	x	x	x
CCOc1ccc(OCc2ccc(C(=O)NC(C)C)o2)cc1	n	u	n	n	u	u
FC(F)(F)c1cccc(NC(=S)NCCC(c2ccccc2)c2ccccc2)c1	n	x	x	x	x	x
CC(C)C(=O)Nc1ccc(C(=O)NNC(=S)Nc2ccccc2)cc1	n	x	x	x	x	x
CCCN1C(=O)c2ccccc2NC1c1cc(OC)c(OC)c(OC)c1 (stereo unspecified)	n	n	n	n	u	n
CCn1c2ccccc2c2cc(/C=N/NC(=O)c3cccc(C)c3)ccc21	n	18µM	n	n	n	29µM
O=C(NNC(=O)C1CCCCC1)c1ccccc1F	n	x	x	x	x	x
SMILES	LDHA inh	TDP1 cell noCPT	Gal4-VP16 FLuc	IL-1B inflam inh	RORgamma inh	TDP1 cell CPT
N#Cc1ccc(OCCOC(=O)c2ccc(COc3ccccc3)o2)cc1	n	x	x	x	x	x
Cc1ccccc1OCCSc1nc2ccc(NC(=O)c3ccccc3)cc2s1	n	u	x	x	x	n
CCc1nc2ccc(C(=O)NCc3ccc(OC)cc3)cn2c1N(C)Cc1ccc(OC)cc1	n	21µM	x	n	x	u
Cc1nc2c(OCc3ccc(C#N)cc3)cccn2c1N(C)C(=O)CCC1CCCC1	n	u	x	-55.3	x	u
COc1ccc(NC(=O)c2ccc3c(c2)c(C)c(C)n3Cc2ccc(F)cc2)c(OC)c1	n	21µM	x	x	x	18µM
O=S(=O)(c1ccc2c(c1)OCCO2)c1nc(-c2ccco2)oc1N1CCOCC1	n	x	x	x	x	x
Cc1ccc(C)c(C(=O)COC(=O)c2cc3ccccc3[nH]2)c1	n	x	x	x	x	x
COc1cc2c(-c3ccc4[nH]ccc4c3)c(-c3ccc(C#N)cc3)oc(=O)c2cc1OC	n	5.8µM	x	n	x	14.6µM
CCc1ccccc1N1CC23C=CC(O2)C(C(=O)O)C3C1=O (stereo unspecified)	n	n	n	n	n	18µM
Cc1ccc(-c2nc3ccccc3[nH]2)cc1NC(=O)c1ccco1	n	u	n	n	n	n
CC(C)CCNC(=O)c1ccc2c(c1)N(Cc1ccccc1)C(=O)CS2=O (stereo unspecified)	n	u	n	n	n	20.6µM
O=[N+]([O-])c1cc(-c2cnc3ccccc3n2)ccc1Oc1ccc(Cl)cc1	n	u	n	n	u	18µM
Cc1ccccc1NC1=C(Cl)C(=O)N(C2CCCCC2)C1=O	n	u	u	-93.3	n	u
S=C(c1ccc(-c2ccccc2Cl)o1)N1CCOCC1	n	u	n	-90.8	n	u
Cc1nc2ccc(NC(=O)Cc3cccc(C(F)(F)F)c3)cc2s1	n	x	x	x	x	x
COc1cccc(-c2nn(C)c3sc(C(=O)NCCc4cccc(C)c4)cc23)c1	n	5.17µM	x	x	x	10.3µM
O=C(Nc1ccc2c3c(cccc13)CC2)C1CC1(Cl)Cl (stereo unspecified)	n	x	x	x	x	x
O=C1C2=CC[C@H]3C(=O)N(c4cccc(Oc5ccccc5)c4)C(=O)[C@@H]3[C@@H]2[C@H](O)[C@@H]2O[C@H]12	x	x	u	x	2.2µM	x
COC(=O)c1ccc(NC(=S)Nc2ccccc2)cc1	n	u	n[0.365 µM]	n	n	u
CN(C)C(=O)C1CN(C(=O)CCc2ncc(-c3ccccc3Cl)o2)c2ccccc2O1 (stereo unspecified)	n	x	x	x	x	x
CCc1ccc(S(=O)(=O)c2nnn3c2nc(N(CC)Cc2ccccc2)c2cc(Cl)ccc23)cc1	n	16µM	x	x	x	9.2µM
COc1ccc(CNC(=S)Nc2ccc(Br)cc2)cc1	n	18.4µM	11.2µM	n	10µM	u
CCOc1ccc2c(-c3cc4cccc(OC)c4oc3=O)cc(=O)oc2c1	n	x	x	x	x	x
CCN(CC)S(=O)(=O)c1ccc(/C=C/C(=O)Nc2ccc(N3CCOCC3)cc2)cc1	n	20.6µM	n	n	n	u
O=C(C[C@H]1C[C@H](C(=O)N2CCCCC2)[C@@]2(CCc3ccccc3)c3[nH]c4cc(-c5ccco5)ccc4c3CCN2C1=O)NCCC1=CCCCC1	n	18µM	x	n	x	u
